Among all 5,500 compounds or so, about 2,000 (36%) were called active. Roughly 18% stayed inconclusive and do not appear here. Rule as the data show it: active = normalized growth mostly below about 0.91 (no sharp cut-off); inconclusive = no clear call, values can overlap the other calls; inactive = mostly above about 0.92. Some of the results follow.
Experiment: chemical genetic growth profiling, strain panel (AID 1159580);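 also: tested at 20 µM; growth read once vehicle control cultures reached saturation at 30 °C; 1 = growth at the plate median or of vehicle wells; lower values mean less growth of the strain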
Conditions: growth OD

Measured: normalized growth

N=C(N)c1ccc(OCCCCCOc2ccc(C(=N)N)cc2)cc1
active: S. cerevisiae deletion strains, locus YKL068W, stronger effect = lower value 0.92 | S. cerevisiae deletion strains, locus YLR418C, strain cdc73, stronger effect = lower value 0.789 | S. cerevisiae deletion strains, locus YML032C, strain rad52, stronger effect = lower value 0.828 | S. cerevisiae deletion strains, locus YMR058W, strain fet3, stronger effect = lower value 0.828 | S. cerevisiae deletion strains, locus YMR205C, strain PFK2, stronger effect = lower value 0.758 | S. cerevisiae deletion strains, locus YMR223W, strain ubp8, stronger effect = lower value 0.868 | S. cerevisiae deletion strains, locus YMR307W, strain GAS1, stronger effect = lower value 0.554 | S. cerevisiae deletion strains, locus YNL250W, strain rad50, stronger effect = lower value 0.894 | S. cerevisiae deletion strains, locus YNL307C, strain MCK1, stronger effect = lower value 0.811 | S. cerevisiae deletion strains, locus YNR052C, strain pop2, stronger effect = lower value 0.823 | S. cerevisiae deletion strains, locus YOR144C, strain elg1, stronger effect = lower value 0.921 | S. cerevisiae deletion strains, locus YOR184W, strain ser1, stronger effect = lower value 0.832 | S. cerevisiae deletion strains, locus YPR141C, strain kar3, stronger effect = lower value 0.905 | S. cerevisiae deletion strains, locus YPR163C, strain tif3, stronger effect = lower value 0.901 | S. cerevisiae deletion strains, strain wtn01, stronger effect = lower value 0.891
inactive: S. cerevisiae deletion strains, locus YJR043C, strain POL32, stronger effect = lower value 0.909 | S. cerevisiae deletion strains, locus YJR075W, strain HOC1, stronger effect = lower value 0.918 | S. cerevisiae deletion strains, locus YKL009W, strain mrt4, stronger effect = lower value 0.942 | S. cerevisiae deletion strains, locus YKL085W, strain MDH1 (second series), stronger effect = lower value 0.936 | S. cerevisiae deletion strains, locus YKL085W, strain MDH1, stronger effect = lower value 0.936 | S. cerevisiae deletion strains, locus YKL160W, strain elf1, stronger effect = lower value 0.948 | S. cerevisiae deletion strains, locus YKL190W, strain CNB1, stronger effect = lower value 0.959 | S. cerevisiae deletion strains, locus YKR001C, strain vps1, stronger effect = lower value 0.952 | S. cerevisiae deletion strains, locus YKR026C, strain gcn3, stronger effect = lower value 0.967 | S. cerevisiae deletion strains, locus YKR091W, strain srl3, stronger effect = lower value 0.961 | S. cerevisiae deletion strains, locus YLL001W, strain dnm1, stronger effect = lower value 0.916 | S. cerevisiae deletion strains, locus YLL026W, stronger effect = lower value 0.97 | S. cerevisiae deletion strains, locus YLL041C, strain sdh2, stronger effect = lower value 0.974 | S. cerevisiae deletion strains, locus YLR027C, strain aat2, stronger effect = lower value 0.951 | S. cerevisiae deletion strains, locus YLR039C, strain RIC1, stronger effect = lower value 1.09 | S. cerevisiae deletion strains, locus YLR058C, strain SHM2, stronger effect = lower value 0.977 | S. cerevisiae deletion strains, locus YLR102C, strain apc9, stronger effect = lower value 0.939 | S. cerevisiae deletion strains, locus YLR221C, strain rsa3, stronger effect = lower value 0.958 | S. cerevisiae deletion strains, locus YLR258W, strain gsy2, stronger effect = lower value 0.963 | S. cerevisiae deletion strains, locus YLR262C, strain YPT6 (second series), stronger effect = lower value 0.988 | S. cerevisiae deletion strains, locus YLR262C, strain YPT6, stronger effect = lower value 1.11 | S. cerevisiae deletion strains, locus YLR268W, strain sec22, stronger effect = lower value 0.887 | S. cerevisiae deletion strains, locus YLR320W, strain mms22, stronger effect = lower value 0.89 | S. cerevisiae deletion strains, locus YLR330W, strain CHS5, stronger effect = lower value 0.999 | S. cerevisiae deletion strains, locus YLR342W, strain FKS1 (second series), stronger effect = lower value 0.89 | S. cerevisiae deletion strains, locus YLR342W, strain FKS1, stronger effect = lower value 0.958 | S. cerevisiae deletion strains, locus YLR357W, strain rsc2, stronger effect = lower value 0.979 | S. cerevisiae deletion strains, locus YLR370C, strain arc18, stronger effect = lower value 0.954 | S. cerevisiae deletion strains, locus YLR371W, strain rom2, stronger effect = lower value 0.929 | S. cerevisiae deletion strains, locus YLR384C, strain iki3, stronger effect = lower value 0.944 | S. cerevisiae deletion strains, locus YML016C, strain PPZ1, stronger effect = lower value 0.991 | S. cerevisiae deletion strains, locus YML120C, strain ndi1, stronger effect = lower value 0.956 | S. cerevisiae deletion strains, locus YML124C, strain tub3, stronger effect = lower value 0.943 | S. cerevisiae deletion strains, locus YMR078C, strain ctf18, stronger effect = lower value 0.912 | S. cerevisiae deletion strains, locus YMR125W, strain sto1, stronger effect = lower value 0.949 | S. cerevisiae deletion strains, locus YMR129W, stronger effect = lower value 0.974 | S. cerevisiae deletion strains, locus YMR231W, strain pep5, stronger effect = lower value 0.965 | S. cerevisiae deletion strains, locus YMR263W, strain SAP30, stronger effect = lower value 0.93 | S. cerevisiae deletion strains, locus YNL067W, strain RPL9B, stronger effect = lower value 0.93 | S. cerevisiae deletion strains, locus YNL071W, strain lat1, stronger effect = lower value 0.957 | S. cerevisiae deletion strains, locus YNL128W, strain TEP1, stronger effect = lower value 0.926 | S. cerevisiae deletion strains, locus YNL153C, strain GIM3, stronger effect = lower value 0.958 | S. cerevisiae deletion strains, locus YNL209W, strain ssb2, stronger effect = lower value 0.948 | S. cerevisiae deletion strains, locus YNL233W, strain BNI4, stronger effect = lower value 0.927 | S. cerevisiae deletion strains, locus YNL248C, strain rpa49, stronger effect = lower value 0.955 | S. cerevisiae deletion strains, locus YNL271C, strain bni1, stronger effect = lower value 0.929 | S. cerevisiae deletion strains, locus YNL298W, strain CLA4, stronger effect = lower value 0.931 | S. cerevisiae deletion strains, locus YNL322C, strain KRE1 (second series), stronger effect = lower value 0.918 | S. cerevisiae deletion strains, locus YNL322C, strain KRE1, stronger effect = lower value 0.972 | S. cerevisiae deletion strains, locus YNR049C, strain mso1, stronger effect = lower value 0.941 | S. cerevisiae deletion strains, locus YOL006C, strain TOP1, stronger effect = lower value 1.11 | S. cerevisiae deletion strains, locus YOL012C, strain htz1 0.566 | S. cerevisiae deletion strains, locus YOL147C, strain pex11, stronger effect = lower value 0.939 | S. cerevisiae deletion strains, locus YOR001W, strain rrp6, stronger effect = lower value 0.94 | S. cerevisiae deletion strains, locus YOR061W, strain CKA2, stronger effect = lower value 0.964 | S. cerevisiae deletion strains, locus YOR069W, strain VPS5, stronger effect = lower value 0.964 | S. cerevisiae deletion strains, locus YOR070C, strain gyp1, stronger effect = lower value 0.97 | S. cerevisiae deletion strains, locus YOR080W, strain dia2, stronger effect = lower value 0.936 | S. cerevisiae deletion strains, locus YOR083W, strain WHI5, stronger effect = lower value 0.927 | S. cerevisiae deletion strains, locus YOR106W, strain vam3, stronger effect = lower value 0.997 | S. cerevisiae deletion strains, locus YOR136W, strain idh2, stronger effect = lower value 0.95 | S. cerevisiae deletion strains, locus YOR265W, strain rbl2, stronger effect = lower value 0.962 | S. cerevisiae deletion strains, locus YOR270C, strain vph1, stronger effect = lower value 1.17 | S. cerevisiae deletion strains, locus YOR290C, strain snf2, stronger effect = lower value 0.946 | S. cerevisiae deletion strains, locus YOR316C, strain cot1, stronger effect = lower value 0.943 | S. cerevisiae deletion strains, locus YPL051W, strain arl3, stronger effect = lower value 0.98 | S. cerevisiae deletion strains, locus YPL055C, strain LGE1, stronger effect = lower value 0.943 | S. cerevisiae deletion strains, locus YPL078C, strain atp4, stronger effect = lower value 1.03 | S. cerevisiae deletion strains, locus YPL106C, strain sse1, stronger effect = lower value 0.948 | S. cerevisiae deletion strains, locus YPL240C, strain hsp82, stronger effect = lower value 0.989 | S. cerevisiae deletion strains, locus YPL241C, strain CIN2, stronger effect = lower value 0.973 | S. cerevisiae deletion strains, locus YPR119W, strain clb2, stronger effect = lower value 0.934 | S. cerevisiae deletion strains, locus YPR167C, strain met16, stronger effect = lower value 0.944 | S. cerevisiae strains, strain wild type, stronger effect = lower value 0.94

— PubChem BioAssay AID1159580 (chemical genetic matrix, 2015)
